Results taken from PubChem BioAssay AID463190 (Sanford-Burnham Center for Chemical Genomics, 2010).
Out of some 330,000 compounds screened, about 7,300 (2.2%) were called active.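 Rule for the calls: active = inhibition of at least 40%; inactive = the rest.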 The list comes from a sample in which actives are over-represented; it also holds similar structures and randomly drawn compounds.

Test: growth inhibitors of tim10-1 mutant yeast, primary screen, luminescence, uHTS (AID 463190);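 note: mutant grown at 25 °C; 0% = DMSO wells with yeast and 100% = wells holding no yeast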
Details: S. cerevisiae tim10-1 ts strain growth, BacTiter-Glo, 24 h; at 20 µM; hits give high values

Row | SMILES | inhibition
1 | CCOC(=O)c1c(CN2CCOCC2)n(-c2ccccc2)c2ccc(O)cc12 | 45% (active)
2 | Cc1ccc(S(=O)(=O)N(CC(O)CN2CCCCC2)c2cccc([N+](=O)[O-])c2)cc1 (stereo not given) | -38.7% (inactive)
3 | Cc1cccc(Nc2nc(-c3ccccc3)cs2)n1 | -40.5% (inactive)
4 | CCCCN(CCCC)CC(O)Cn1c2ccccc2c(=O)c2ccccc21 (stereo not given) | 14.3% (inactive)
5 | Cc1ccc2cc(C#N)c(NCCNC(=S)NCCCN3CCOCC3)nc2c1 | -0.527% (inactive)
6 | COC(=O)Cc1ccc(NC(=S)NCc2ccccc2)cc1 | 21.8% (inactive)
7 | COc1ccc(-c2cc(C(=O)Nc3ccccc3O)c3ccccc3n2)cc1 | 11.2% (inactive)
8 | Nc1nc(-c2ccccc2)cc(-c2ccccc2)n1 | 41.6% (active)
9 | COc1ccc(S(=O)(=O)c2c[nH]c(=S)[nH]c2=O)cc1Cl | -8.62% (inactive)
10 | COc1ccc(/C(N)=N/OC(=O)Cc2ccccc2)cc1 | 46.5% (active)
11 | COC(=O)c1ccccc1NC(=O)CN(Cc1ccc(Cl)cc1)S(C)(=O)=O | 10.7% (inactive)
12 | Cc1ccc(C(=O)CSc2ccccc2C(=O)O)cc1 | -0.398% (inactive)
13 | COc1ccc(N2CCN(C(=O)COC(=O)c3cccc(S(=O)(=O)Nc4ccccc4OC)c3)CC2)cc1 | 19.1% (inactive)
14 | COc1cccc(C(=O)NNC(=O)c2cccc(F)c2)c1 | -28.3% (inactive)
15 | COc1ccc(OC)c(S(=O)(=O)N2CCCC(C(=O)N3CCC(C(N)=O)CC3)C2)c1 (stereo not given) | -23.6% (inactive)
16 | Cc1ccc(N2C(=O)CC(Sc3ncn[nH]3)C2=O)cc1 (stereo not given) | 30.2% (inactive)
17 | COc1cccc(Cn2cnc3c([N+](=O)[O-])c(C)c(C)cc32)c1 | 41% (active)
18 | COc1ccnc(Oc2ccccc2)n1 | -10.3% (inactive)
19 | OC1CN=C2Sc3ccccc3N2C1 (stereo not given) | 10.5% (inactive)
20 | COc1cccc(NC(=O)CN2CCN(CC(=O)Nc3ccccc3Cl)CC2)c1 | 19.6% (inactive)
21 | CCOC(=O)N1CCC(N2Cc3cccc(C(=O)Nc4ccc(S(=O)(=O)N(CC)CC)cc4)c3C2=O)CC1 | 17.7% (inactive)
22 | COc1cc(/C=C2/C(=O)ON=C2C)ccc1OCc1ccccc1F | 49% (active)
23 | COc1ccccc1Nc1nc(N)nc(CSC(=S)N2CCOCC2)n1 | 23.3% (inactive)
24 | CCCCOC(=O)CCCc1ccc([N+](=O)[O-])cc1[N+](=O)[O-] | 28.7% (inactive)

Row | SMILES | inhibition
25 | O=C1C(=O)N(CCN2CCOCC2)C(c2ccccn2)/C1=C(/O)c1ccc(Cl)cc1 (stereo not given) | 13.6% (inactive)
26 | CCOC(=O)C1CCN(CCC(=O)Nc2cccc(C)c2)CC1 | 11.5% (inactive)
27 | C(=N\N1CCN(c2ccccn2)CC1)/C1=C(N2CCOCC2)C(=C/c2ccccc2)/CC1 | 34.3% (inactive)
28 | COc1ccc(S(=O)(=O)NCc2cccnc2)cc1NC(=O)c1ccc(C)cc1 | 8.35% (inactive)
29 | CN1C(=O)c2ccc(C(=O)Nc3ccc(Br)cn3)cc2C1=O | 6.17% (inactive)
30 | CCCc1cc(=O)[nH]c(SCC(=O)Nc2sc3c(c2C#N)CCCC3)n1 | 6.17% (inactive)
31 | COC(=O)c1cc(NC(=O)CC2C(=O)NCCN2C(=O)c2ccc(F)cc2)cc(C(=O)OC)c1 (stereo not given) | -15.9% (inactive)
32 | CCN1CCN(c2ccc(NC(=O)c3cnccn3)cc2)CC1 | 4.72% (inactive)
33 | CCc1cc(C(=O)c2ccc(OC)cc2)c(NC(=O)CN2CCN(C)CC2)s1 | 17.7% (inactive)
34 | CCn1c(C)cc(=O)cc1-c1ccc(Cl)cc1 | 8.56% (inactive)
35 | S=C(NCc1ccco1)NCc1ccccc1Cl | 28.9% (inactive)
36 | O=C(COC(=O)c1ccc(F)cc1)NCCCc1ccccc1 | 24.1% (inactive)
37 | COc1cccc(NS(=O)(=O)c2ccc3[nH]cc(C(=O)NCCCOC(C)C)c(=O)c3c2)c1 | 19.3% (inactive)
38 | CN(C(=O)COC(=O)CNC(=O)C12CC3CC(CC(C3)C1)C2)c1ccccc1 | 4.63% (inactive)
39 | COc1ccc(NC(=O)CCNC(=O)Cn2cnc3sc4c(c3c2=O)CCCC4)cc1OC | -10.3% (inactive)
40 | Cc1cccc(NC(=S)NCCN(C2CCCCC2)C2CCCC2)c1 | 28.1% (inactive)
41 | Cn1c2ccccc2c2c(C(=O)N3CCN(c4ccc(F)cc4)CC3)cn(C3CCCC3)c(=O)c21 | 36.7% (inactive)
42 | CN(c1ccc(OCC(=O)O)cc1)S(=O)(=O)c1ccc2ccccc2c1 | 11.1% (inactive)
43 | CSC(=S)N/N=C/c1c[nH]c2ccccc12 | 54.2% (active)
44 | COC(=O)c1cc(OCC(=O)NC2CCCc3ccccc32)cc(C(=O)OC)c1 (stereo not given) | 11.9% (inactive)
45 | COc1ccccc1-n1ccnc(SCC(=O)NC2CCCCC2)c1=O | 43.2% (active)
46 | CCOC(=O)CN1CC23C=CC(O2)C(C(=O)Nc2ccc(F)cc2)C3C1=O (stereo not given) | 3.99% (inactive)
47 | CCN(c1ccc(NC(=O)COC(=O)CCc2nc3ccccc3n2-c2ccccc2)cc1)C(C)C | 13.1% (inactive)
48 | Clc1ccc(Nc2ccc3ccccc3n2)cc1 | 54.1% (active)

Row | SMILES | inhibition
49 | CCCCCC1CCC(c2nnc(SCC(C)=O)o2)CC1 (stereo not given) | 42.3% (active)
50 | Cc1oc2cc([N+](=O)[O-])c(O)c([N+](=O)[O-])c2c1C(=O)c1ccc(Br)cc1 | 25% (inactive)
51 | CCCC1CCC(=NNC(=S)NCCc2ccccc2)CC1 (stereo not given) | -25.5% (inactive)
52 | CC(C)c1ccc(/C=C2\NC(=O)NC2=O)cc1 | 10.2% (inactive)
53 | CCOC(=O)c1c(NC(=O)c2ccc(S(=O)(=O)N(C)CC3CCCO3)cc2)sc2c1CC(C)(C)NC2(C)C (stereo not given) | 3.46% (inactive)
54 | Cc1ccc2[nH]c(C)c(CCNC(=O)NC3CCCCC3)c2c1 | 11.4% (inactive)
55 | O=C(C1CCC(=O)N(C2CC2)C1)N1CCN(c2ccc(Cl)cc2)CC1 (stereo not given) | -6.67% (inactive)
56 | CC(C)(C)c1cc(C(=O)N/N=C/c2ccc([N+](=O)[O-])s2)n[nH]1 | 32% (inactive)
57 | COc1ccc(-n2cnc3cc(NCc4ccco4)ccc32)cc1 | 22% (inactive)
58 | COc1ccc(CCNc2nc3ccc(C)cc3n3cnnc23)cc1OC | 2.87% (inactive)
59 | CN(C)C(=O)c1ccc2c(c1)C1C3CCC(C3)C1C(c1ccccc1)N2 (stereo not given) | 46% (active)
60 | CC(C)NC(=O)C(=O)NCCN1CCN(S(=O)(=O)c2ccc(Cl)cc2)CC1 | 2.58% (inactive)
61 | Cc1cccc(NC(=O)Nc2cccc(Oc3c(F)c(F)c(F)c(F)c3F)c2)c1 | 21.3% (inactive)
62 | CCN(CC)Cc1csc2ccc(Br)cc12 | 7.29% (inactive)
63 | O=C(NC1CCCC1)C(=O)c1c[nH]c2ccccc12 | -16.2% (inactive)
64 | CC(C)Cn1c(N)c(C(=O)NCc2cccs2)c2nc3ccccc3nc21 | 43.7% (active)
65 | Cc1ccc(NNC(=O)c2c(F)cccc2Cl)cc1Cl | 14% (inactive)
66 | O=C(Oc1c(-c2ccco2)oc2ccccc2c1=O)c1cccnc1 | 45.4% (active)
67 | C/C(CC(=O)Nc1cccc(F)c1)=N\NC(=O)C(=O)NC1CCCCC1 | 15.5% (inactive)
68 | COc1ccc(NC(=S)N2N=CCC2c2ccccc2)cc1 (stereo not given) | 40.3% (active)
69 | Cc1nc(NC(=O)CCC(=O)O)sc1C(=O)N(C)C | 3.6% (inactive)
70 | COc1ccc(C(=O)NC(=S)N2CCNC(=O)C2CC(=O)OC(C)C)cc1 (stereo not given) | -10.3% (inactive)
71 | CN(C)c1ccc(/C=C/C(=O)c2ccc(O)cc2)cc1[N+](=O)[O-] | 15.8% (inactive)
72 | C#C[C@]1(O)CC[C@H]2[C@@H]3CCC4=CC(=O)CC[C@@H]4[C@H]3CC[C@@]21CC | 12.4% (inactive)

Row | SMILES | inhibition
73 | CC(=O)NS(=O)(=O)c1ccc2c(c1)Cc1cc(S(=O)(=O)NC(C)=O)ccc1-2 | -1.53% (inactive)
74 | COc1ccc(OCC(=O)NNC(=O)C2CCC2)cc1 | -8.95% (inactive)
75 | N/C(=N\S(=O)(=O)c1cc(C(F)(F)F)cc(C(F)(F)F)c1)c1cccs1 | 5.1% (inactive)
76 | Cn1c(CCCOc2ccc(Cl)cc2Cl)n[nH]c1=S | 47.8% (active)
77 | O=C(CCCN1C(=O)/C(=C/c2ccccc2)SC1=S)Nc1ccc(O)cc1 | 40.5% (active)
78 | CN(Cc1cccs1)C(=O)CN1C(=O)c2ccccc2S1(=O)=O | -8.18% (inactive)
79 | Cc1cc(Nc2ccccc2)n(C(=O)c2ccc(N)cc2)n1 | 50.1% (active)
80 | COc1ccc(C(C[N+](=O)[O-])n2nc(C)cc2C)cc1 (stereo not given) | 43.3% (active)
81 | Cc1ccc(S(=O)(=O)NCC2CCC(C(=O)N3CCOCC3)CC2)cc1 (stereo not given) | 9.53% (inactive)
82 | CN(C)CCCN(C(=O)c1ccc(S(=O)(=O)N2CCCCCC2)cc1)c1nc2ccc(Br)cc2s1 | 26.2% (inactive)
83 | O=C(CCl)Nc1cccc(CP(=O)(c2ccccc2)c2ccccc2)c1 | 9.52% (inactive)
84 | COc1cc(C(c2c(NC(=O)c3ccco3)sc(C)c2C)N2CCOCC2)cc(OC)c1OC (stereo not given) | 20.7% (inactive)
85 | CC(C)(C)OC(=O)C[C@@H]1C/C=C\C[C@@H](CC(=O)N[C@H](CO)Cc2ccccc2)C(=O)NCCOC1=O | -5.51% (inactive)
86 | CC1=CC(C)(C)Nc2ccc(OC(=O)C(Cc3ccccc3)N3C(=O)C4CCCCC4C3=O)cc21 (stereo not given) | 25.9% (inactive)
87 | CSCC[C@H](NC(=O)NC1CCCC1)C(=O)O | 3.78% (inactive)
88 | Cc1onc(-c2ccccc2Cl)c1C(=O)N(Cc1ccc(N(C)C)cc1)C(C)C | 23.4% (inactive)
89 | CN(CC(=O)Nc1ccc(F)cc1)C(=O)c1ccc(-c2ccc(Cl)cc2)o1 | 21.8% (inactive)
90 | O=C(O)C(c1ccccc1)C1(O)CCCCC1 (stereo not given) | 2.11% (inactive)
91 | COCCN(C(=O)C(C)C)c1nnc(-c2ccc(C(C)(C)C)cc2)s1 | 38.1% (inactive)
92 | O=C(O)COc1ccc(-c2nccc(-c3cccs3)n2)cc1 | 10.2% (inactive)
93 | CCOc1ccc(NS(=O)(=O)c2cc(C)c(C)cc2C)cc1 | 1.28% (inactive)
94 | Brc1ccc(C2=CC(c3ccco3)n3ncnc3N2)cc1 (stereo not given) | 48.2% (active)
95 | CS(=O)(=O)N(Cc1ccccc1)c1ccc(C(=O)NN=C2CCCCCC2)cc1 | 17.2% (inactive)
